Among the targets are P4HA2; P2RY8; PAFAH1B2; P4HB; PARP11; PCDHGA11; PCP2; PCSK5; PCDHA4; PDE1C; PDGFRB; PDE8B.
Common to all, as to assay: pooled miR-30 sensor sort-seq; sequence = guide strand
What all share (settings): shRNA

This note sets out measurements from the OligoGym collection.
Also: reference of the scale not given here.

The sequence TTATTGGAGACCCACTTGCAGC displayed a sensor-assay potency score (higher = more potent) with P4HA2 of -1.45. In the experiment with P2RY8, TTGATCATGAAGATGACCGACG displayed a sensor-assay potency score (higher = more potent) of -0.289. TTACAGTCCAAAACAAATCTGT had a sensor-assay potency score (higher = more potent) with PAFAH1B2 of 0.236. In turn, TTGCAACCTGTAACAATTCTGC came in with a sensor-assay potency score (higher = more potent) with P4HA2 of -0.407. Consider TTTGATAAAGTCCAGCAGGTTC, for which the sensor-assay potency score (higher = more potent) with P4HB is -0.96. In the case of TTGCTTTCTAGGGTTCAGCTTT, the sensor-assay potency score (higher = more potent) with P2RY8 is -0.874. In turn, TTCTGCTGTATTTTCGTGGTTA yielded a sensor-assay potency score (higher = more potent) with PAFAH1B2 of 0.637. Regarding TTGTAATCAATGACCGTCCTGT, in the experiment with P4HB, the sensor-assay potency score (higher = more potent) turned out to be 0.492.

For TTGTGCTGAGACATCCATCGGT, the sensor-assay potency score (higher = more potent) with PAFAH1B2 came out at 0.723.

In the case of TTTTTTCTTGAGCTGAGCCTTT, the sensor-assay potency score (higher = more potent) with PARP11 is -0.428. In the experiment with PCDHGA11, ACAGTGATCAACATCGTCGTGG returned a sensor-assay potency score (higher = more potent) of -0.0572. In the experiment with PCP2, TTTCTGTGCTCCGTCCTTGGAC came in with a sensor-assay potency score (higher = more potent) of -1.03. In the case of TAGCTCTGGACCAACTCCCTGT, the sensor-assay potency score (higher = more potent) with PCDHGA11 was found to be 0.0165. The sequence TTTTGCTTCAACCATGTCCGTG returned a sensor-assay potency score (higher = more potent) with PCSK5 of -0.77. Turning to TGAACAGCGCTGTCCCTCCATC, in the experiment with PCP2, the sensor-assay potency score (higher = more potent) was -1.32. In the case of TATATTGTAGCTCTGGACCAAC, in the experiment with PCDHGA11, the sensor-assay potency score (higher = more potent) was -0.9. In the experiment with PCDHA4, TATCGTTGTTGTCTTCTACTTC returned a sensor-assay potency score (higher = more potent) of 0.366. The sequence TTGTCCACCGCAACCACCTTGG showed a sensor-assay potency score (higher = more potent) with PCDHGA11 of -0.673. Sequence ACACGTTGGTCATCCATGCGGC yielded a sensor-assay potency score (higher = more potent) with PCP2 of -0.873. TAAAACAGGAGACTTGACCATT showed a sensor-assay potency score (higher = more potent) with PCDHGA11 of -0.606. With TTCCTCAGTTGTCTGCAGCTGA, in the experiment with PCDHA4, the sensor-assay potency score (higher = more potent) was 0.537. In the experiment with PCSK5, ATAGCTGATACTACAGCTCTGC gave a sensor-assay potency score (higher = more potent) of -0.314. In turn, TTTGCTTCAACCATGTCCGTGA gave a sensor-assay potency score (higher = more potent) in the experiment with PCSK5 of 0.588.

The sequence TTGTCTTGATTTGTCGGTCTGT yielded a sensor-assay potency score (higher = more potent) with PCSK5 of 0.944. Regarding TTCAAAGTCAATATATCCCTTT, in the experiment with PCDHA4, the sensor-assay potency score (higher = more potent) is 0.476. The sequence TTGCAGTGAACAGCGCTGTCCC returned a sensor-assay potency score (higher = more potent) in the experiment with PCP2 of -0.308. TTTGTCCACCGCAACCACCTTG registered a sensor-assay potency score (higher = more potent) with PCDHGA11 of -1.17. On to TTCCATTGAAATGAAACTGTGG, for which, in the experiment with PCSK5, the sensor-assay potency score (higher = more potent) was -0.149. Same read-out and setting: for TTGATTTGTCGGTCTGTGCTCT the value was 0.6. Consider TTTAGAAGAGCAATCACTGTAC, for which the sensor-assay potency score (higher = more potent) in the experiment with PCDHGA11 worked out at 0.556. For TGTCACACGTTGGTCATCCATG, in the experiment with PCP2, the sensor-assay potency score (higher = more potent) is -1.21. Sequence TTGAAAGCAATTCCGACTGTGC showed a sensor-assay potency score (higher = more potent) with PCSK5 of -0.25. For the sequence TCAATTTGTAATAATTTCCATA, in the experiment with PCDHGA11, the sensor-assay potency score (higher = more potent) was -0.421.

In the case of TTGTACAGTTCTTGAATCCTGG, the sensor-assay potency score (higher = more potent) with PCSK5 is -0.113. The sequence TATCTCCACTTCGTCCTCCTGG yielded a sensor-assay potency score (higher = more potent) with PCDHGA11 of -0.661. In the case of TGAAGAAGCCCTCCTGGTCTGG, the sensor-assay potency score (higher = more potent) with PCP2 was -1.06.

TCCATGAGGCTGTCCATCTCGG returned a sensor-assay potency score (higher = more potent) in the experiment with PCP2 of -1.39. The same measure, in the same setting: for TGACTGTCACACGTTGGTCATC the value was -1.61. For the sequence TTGAATTTCCATCTCATAGAAT, the sensor-assay potency score (higher = more potent) with PCDHGA11 is -0.931. Sequence TCGTTTCTGTGCTCCGTCCTTG registered a sensor-assay potency score (higher = more potent) with PCP2 of -0.435. For TTTTCTGGAACACTCACGCGAT, the sensor-assay potency score (higher = more potent) with PCDHGA11 was -0.577. In the experiment with PCP2, TTCTGTGCTCCGTCCTTGGACC returned a sensor-assay potency score (higher = more potent) of -1.15. The sequence TTGATGAATCCGTACTTGCTGG yielded a sensor-assay potency score (higher = more potent) in the experiment with PCSK5 of -0.268. TCTTGTTGCCATTGCCACCTGC displayed a sensor-assay potency score (higher = more potent) with PCDHGA11 of -0.107. In the case of TTCTCCAGAATCTTGATCTTGC, in the experiment with PCDHGA11, the sensor-assay potency score (higher = more potent) worked out at 0.227.

TCTCTGTCTAAAGATTTCCGTA displayed a sensor-assay potency score (higher = more potent) in the experiment with PCDHA4 of -0.816. In the experiment with PCP2, TTGGTGGTCTGGCCCGGCCCGG returned a sensor-assay potency score (higher = more potent) of -1.82. In the experiment with PCSK5, TTTGACACATTCCTAAGTCTAA showed a sensor-assay potency score (higher = more potent) of -0.793. In the experiment with PCP2, ATGAGGCTGTCCATCTCGGGGG displayed a sensor-assay potency score (higher = more potent) of -1.33. The sequence TTTTGCAGGATTTGTATCCATT registered a sensor-assay potency score (higher = more potent) with PCSK5 of -1.05. With TAGTGCAAACAGTCATTGCAGT, in the experiment with PCSK5, the sensor-assay potency score (higher = more potent) is -0.552. The sequence TAAGATCTACCACTGAAGCTTC yielded a sensor-assay potency score (higher = more potent) in the experiment with PDE1C of -0.318. For AAAGTCACAGATCTTGACCAGC, in the experiment with PDGFRB, the sensor-assay potency score (higher = more potent) is -0.788.

In the experiment with PDE1C, TTTCTTTGAATCATTTCCGATG had a sensor-assay potency score (higher = more potent) of -0.853. AATCTCTAGAACTCTGTCCAAG had a sensor-assay potency score (higher = more potent) with PDE8B of -1.58. Consider TAGAGTGATCCTTCTTGTCTGT, for which the sensor-assay potency score (higher = more potent) with PDE1C was 0.0178.

Regarding TTCATCTTTGGTACCCAGCTGA, the sensor-assay potency score (higher = more potent) with PDE8B is -0.0849. In the experiment with PDE8B, ATTGATTATATTTATAACCTTT came in with a sensor-assay potency score (higher = more potent) of -0.571. For the sequence TAGTCCACCGACTCGTCCTTGC, in the experiment with PDGFRB, the sensor-assay potency score (higher = more potent) is -0.654. In the experiment with PDGFRB, TTGACGGCCACTTTCATCGTGG yielded a sensor-assay potency score (higher = more potent) of -0.193.
